Measured values as given in paper PMC5540273 (PLoS ONE, 2017).

test system: CSF1R-autoinhibited; details: concentration: 1 μM, replicates: in singlicate; n = 1
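Note: KINOMEscan kinase panel screen.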

Row | Structure (SMILES) | %Inh
1 | CC(=O)N1CCN(c2ccc(Nc3nccc(-c4sc(C(C)C)nc4-c4cccc(NS(=O)(=O)c5cccc(Cl)c5)c4)n3)cn2)CC1 [GSK1660437] | 0%
2 | Cl.Cl.NCC(C(=O)Nc1cc(Br)c(-c2ccnc3[nH]ccc23)s1)c1ccccc1 (stereo not shown) [GSK1269851] | 0%
3 | CC(C)(C)c1ccc2nccc(Nc3cccc(O)c3)c2c1 [GW856795] | 54%
4 | NCCCC(NC(=O)c1cc(Br)c(-c2ccnc3[nH]ccc23)s1)c1ccccc1.O=C(O)C(F)(F)F.O=C(O)C(F)(F)F (stereo not shown) [GSK1287544] | 0%
5 | Cl.c1ccc(-c2ccc3c(Nc4ccc5[nH]ncc5c4)ccnc3c2)nc1 [GW440137] | 0%
6 | c1ccc(Oc2ccc(Nc3ccnc4cc(-c5ccc(CNCCN6CCOCC6)o5)ccc34)cc2)nc1 [GW567145] | 40%
7 | O=C(Nc1cccc(Oc2ccc3nc(NC(=O)C4CC4)cn3n2)c1)c1ccccc1C(F)(F)F | 88%
8 | CC(C)c1nc(-c2cccc(NS(=O)(=O)c3c(F)cccc3F)c2F)c(-c2ccnc(Nc3ccc(N4CCOCC4)nc3)n2)s1 [GSK2008607] | 0%
9 | Nc1ncc(-c2cccnc2)c2scc(-c3ccc4c(c3)CCN4C(=O)Cc3ccccc3)c12 [GSK683281] | 5%
10 | Cn1cc(-c2ccc3c(c2)CCN3C(=O)Cc2cccc(F)c2)c2c(N)ncnc21 [GSK2603358] | 26%
11 | Cl.NC(=O)c1cccc(Nc2nccc(Nc3ccc(Oc4c(Cl)cccc4Cl)c(Cl)c3)n2)c1 [GW659009] | 0%
12 | COCCOCCOc1cc2ncc3c4ccc(C#N)cc4[nH]c3c2cc1OC | 97.4%
13 | COc1cccc(-c2ccc3c(NC(=O)C4CC4)n[nH]c3n2)c1 [SB-710903] | 54%
14 | Nc1ncc(-c2ccc3nccc(-c4ccncc4)c3c2)cc1S(=O)(=O)N1CCOCC1 [GSK1627798] | 0%
15 | Cc1ccc(C(=O)N2CC[C@@H](O)C2)cc1-n1c(C)cc(OCc2ccc(F)cc2F)c(Br)c1=O | 0%
16 | O=C(O)C(F)(F)F.O=C(O)C(F)(F)F.O=c1[nH]ccc2nc(N[C@@H]3CCCNC3)nc(Nc3ccc(S(=O)(=O)N4CCOCC4)cc3)c12 [GSK2177277] | 83%
17 | COc1cc(Nc2nccc(-c3c(-c4cccc(NC(=O)c5c(F)cccc5F)c4)nn4ncccc34)n2)cc(OC)c1OC [GSK327238] | 55%
18 | COc1cccc(C2=C(Nc3ccc(Cl)c(C(=O)O)c3)C(=O)NC2=O)c1 [SB-390769] | 13%
19 | Cc1ccc(C(=O)Nc2ccc(Nc3ccnc4cc(-c5nccs5)ccc34)cc2O)cc1.Cl [GW494702] | 44%
20 | CCn1c(-c2nonc2N)nc2c(C#CC(C)(C)O)nc(OC[C@H](N)c3ccccc3)cc21 [GSK943949] | 0%
21 | COC(=O)Nc1nc2cc(Oc3ccc(NC(=O)Nc4cc(C(F)(F)F)ccc4F)cn3)ccc2[nH]1.Cl.Cl [GW681170] | 0%
22 | Cl.Cl.NCC(NCc1ccc(-c2ccnc3[nH]ccc23)s1)c1ccccc1 (stereo not shown) [GSK1321565] | 19%
23 | O=c1[nH]cc(-c2ccc(N3CCOCC3)cc2)c2sc(-c3cn[nH]c3)cc12 [GSK2276055] | 0%
24 | c1ccc(-c2cnc3nccnn23)cc1 [AH20685] | 14%
25 | COc1cc(Nc2nccc(-c3c(-c4cccc(NC(=O)c5c(F)cccc5F)c4)nn4ccccc34)n2)cc(OC)c1OC [GSK323521] | 0%
